Reference: PubChem BioAssay AID1159580 (chemical genetic matrix, 2015)
“And” between values parts separate entries of the source, which are not always exact repeats. Equal values may be shown once. In all, about 5,500 compounds went through this assay and about 2,000 (36%) were called active. Roughly 18% stayed inconclusive and do not appear here. No stated cut-off is given here; in the data, active means normalized growth mostly below about 0.91 (no sharp cut-off); inconclusive means no clear call, values can overlap the other calls; inactive means mostly above about 0.92. This is one part of the list.

Assay: chemical genetic growth profiling, strain panel (AID 1159580);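 further: tested at 20 µM; growth read once vehicle control cultures reached saturation at 30 °C; 1 = growth at the plate median or of vehicle wells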
Conditions: S. cerevisiae deletion strains, growth OD

Measured: normalized growth

C[C@]12CCC(=O)C=C1C=CC1C2CC[C@@]2(C)C1CC[C@@]21CCC(=O)O1 (stereo partly specified)
active: locus YDL101C, strain DUN1, stronger effect = lower value 0.877 | locus YDL192W, strain arf1, stronger effect = lower value 0.866 | locus YDR137W, strain rgp1, stronger effect = lower value 0.75 | locus YDR162C, strain NBP2, stronger effect = lower value 0.584 | locus YDR392W, strain spt3, stronger effect = lower value 0.662 | locus YDR502C, strain sam2, stronger effect = lower value 0.914 | locus YGL086W, strain mad1, stronger effect = lower value 0.917 | locus YKR001C, strain vps1, stronger effect = lower value 0.788 | locus YLR039C, strain RIC1, stronger effect = lower value 0.588 | locus YLR262C, strain YPT6 (second series), stronger effect = lower value 0.792 | locus YLR262C, strain YPT6, stronger effect = lower value 0.525 | locus YLR342W, strain FKS1 (second series), stronger effect = lower value 0.785 | locus YLR418C, strain cdc73, stronger effect = lower value 0.702 | locus YMR307W, strain GAS1, stronger effect = lower value 0.597 | locus YNL307C, strain MCK1, stronger effect = lower value 0.831 | locus YNR052C, strain pop2, stronger effect = lower value 0.906 | locus YOR184W, strain ser1, stronger effect = lower value 0.724 | locus YOR270C, strain vph1, stronger effect = lower value 0.771 | locus YPR163C, strain tif3, stronger effect = lower value 0.867
inactive: locus YAL013W, strain DEP1, stronger effect = lower value 0.956 | locus YAL021C, strain ccr4, stronger effect = lower value 0.971 | locus YAL026C, strain drs2, stronger effect = lower value 0.97 | locus YAL030W, strain snc1, stronger effect = lower value 0.974 | locus YBL061C, strain skt5, stronger effect = lower value 0.977 | locus YBR009C, strain hhf1, stronger effect = lower value 0.962 | locus YBR021W, strain FUR4, stronger effect = lower value 1 | locus YBR023C, strain chs3, stronger effect = lower value 0.979 | locus YBR171W, strain sec66, stronger effect = lower value 0.966 | locus YBR229C, strain ROT2, stronger effect = lower value 0.979 | locus YBR231C, strain swc5, stronger effect = lower value 0.989 | locus YBR279W, strain paf1, stronger effect = lower value 0.983 | locus YCL011C, strain gbp2, stronger effect = lower value 0.968 | locus YCL016C, strain dcc1, stronger effect = lower value 0.976 | locus YCL029C, strain bik1, stronger effect = lower value 0.949 | locus YCL061C, strain MRC1, stronger effect = lower value 0.954 | locus YCL069W, strain vba3, stronger effect = lower value 0.974 | locus YCR088W, strain abp1, stronger effect = lower value 0.974 | locus YDL005C, strain med2, stronger effect = lower value 0.98 | locus YDL035C, strain GPR1, stronger effect = lower value 0.962 | locus YDL040C, strain nat1, stronger effect = lower value 0.977 | locus YDL074C, strain BRE1, stronger effect = lower value 0.872 | locus YDL185W, strain tfp1, stronger effect = lower value 0.967 | locus YDR001C, strain nth1, stronger effect = lower value 0.952 | locus YDR069C, strain doa4, stronger effect = lower value 0.984 | locus YDR101C, strain arx1, stronger effect = lower value 0.955 | locus YDR150W, strain NUM1, stronger effect = lower value 0.985 | locus YDR159W, strain sac3, stronger effect = lower value 0.901 | locus YDR195W, strain ref2 1.12 | locus YDR297W, strain sur2, stronger effect = lower value 0.981 | locus YDR318W, strain mcm21, stronger effect = lower value 0.956 | locus YDR334W, strain swr1, stronger effect = lower value 0.977 | locus YDR335W, strain msn5, stronger effect = lower value 0.976 | locus YDR388W, stronger effect = lower value 0.969 | locus YEL003W, strain gim4, stronger effect = lower value 0.962 | locus YEL037C, strain rad23, stronger effect = lower value 0.971 | locus YEL061C, strain CIN8 (second series), stronger effect = lower value 0.967 | locus YEL061C, strain CIN8, stronger effect = lower value 0.978 | locus YER015W, strain faa2, stronger effect = lower value 0.979 | locus YER016W, strain bim1, stronger effect = lower value 0.975 | locus YER110C, stronger effect = lower value 0.965 | locus YER111C, strain swi4, stronger effect = lower value 0.962 | locus YER155C, strain BEM2 (second series), stronger effect = lower value 0.988 | locus YER155C, strain BEM2, stronger effect = lower value 0.996 | locus YER167W, strain BCK2, stronger effect = lower value 0.956 | locus YFR010W, strain ubp6, stronger effect = lower value 0.986 | locus YGL078C, strain dbp3, stronger effect = lower value 0.985 | locus YGL167C, strain pmr1, stronger effect = lower value 0.968 | locus YGL173C, strain kem1, stronger effect = lower value 0.953 | locus YGL227W, strain vid30, stronger effect = lower value 0.988 | locus YGL240W, strain doc1, stronger effect = lower value 0.992 | locus YGL248W, strain PDE1, stronger effect = lower value 0.919 | locus YGL253W, strain hxk2, stronger effect = lower value 0.947 | locus YGR135W, strain pre9, stronger effect = lower value 0.936 | locus YGR252W, strain gcn5, stronger effect = lower value 0.969 | locus YHR013C, strain ard1, stronger effect = lower value 0.901 | locus YHR027C, strain rpn1, stronger effect = lower value 0.982 | locus YHR030C, strain SLT2, stronger effect = lower value 0.948 and 0.967 | locus YHR079C, strain IRE1 (second series), stronger effect = lower value 0.971 | locus YHR079C, strain IRE1, stronger effect = lower value 0.98 | locus YHR094C, strain hxt1, stronger effect = lower value 0.974 | locus YHR129C, strain ARP1, stronger effect = lower value 0.939 | locus YHR142W, strain chs7, stronger effect = lower value 0.922 | locus YHR200W, strain rpn10, stronger effect = lower value 0.984 | locus YIL066C, strain RNR3, stronger effect = lower value 0.95 | locus YIL073C, strain SPO22, stronger effect = lower value 0.948 | locus YIL125W, strain kgd1, stronger effect = lower value 0.979 | locus YIR030C, strain dcg1, stronger effect = lower value 0.979 | locus YJL092W, strain hpr5, stronger effect = lower value 0.963 | locus YJL095W, strain BCK1 (second series), stronger effect = lower value 0.984 | locus YJL095W, strain BCK1, stronger effect = lower value 0.807 and 0.975 | locus YJL115W, strain asf1, stronger effect = lower value 0.971 | locus YJL129C, strain trk1, stronger effect = lower value 0.95 | locus YJL134W, strain LCB3, stronger effect = lower value 0.982 | locus YJL154C, strain vps35, stronger effect = lower value 0.979 | locus YJL164C, strain tpk1, stronger effect = lower value 0.946 | locus YJL166W, strain qcr8, stronger effect = lower value 0.993 | locus YJL168C, strain set2, stronger effect = lower value 0.969 | locus YJL187C, strain SWE1 (second series), stronger effect = lower value 0.931 | locus YJL187C, strain SWE1, stronger effect = lower value 0.973 | locus YJR043C, strain POL32, stronger effect = lower value 1.06 | locus YJR066W, strain TOR1, stronger effect = lower value 0.951 | locus YKL009W, strain mrt4, stronger effect = lower value 0.948 | locus YKL068W, stronger effect = lower value 0.966 | locus YKL085W, strain MDH1 (second series), stronger effect = lower value 0.971 | locus YKL085W, strain MDH1, stronger effect = lower value 0.971 | locus YKL160W, strain elf1, stronger effect = lower value 0.982 | locus YKR026C, strain gcn3, stronger effect = lower value 0.98 | locus YKR091W, strain srl3, stronger effect = lower value 0.969 | locus YLL001W, strain dnm1, stronger effect = lower value 0.983 | locus YLL026W, stronger effect = lower value 0.989 | locus YLL041C, strain sdh2, stronger effect = lower value 0.983 | locus YLR027C, strain aat2, stronger effect = lower value 0.994 | locus YLR058C, strain SHM2, stronger effect = lower value 0.959 | locus YLR102C, strain apc9, stronger effect = lower value 0.973 | locus YLR113W, strain HOG1, stronger effect = lower value 0.934 | locus YLR221C, strain rsa3, stronger effect = lower value 0.956 | locus YLR258W, strain gsy2, stronger effect = lower value 0.964 | locus YLR268W, strain sec22, stronger effect = lower value 0.914 | locus YLR320W, strain mms22, stronger effect = lower value 0.9 | locus YLR330W, strain CHS5, stronger effect = lower value 0.938 | locus YLR342W, strain FKS1, stronger effect = lower value 0.961 | locus YLR357W, strain rsc2, stronger effect = lower value 1.01 | locus YLR370C, strain arc18, stronger effect = lower value 0.969 | locus YLR371W, strain rom2, stronger effect = lower value 0.975 | locus YLR384C, strain iki3, stronger effect = lower value 0.993 | locus YML016C, strain PPZ1, stronger effect = lower value 0.973 | locus YML032C, strain rad52, stronger effect = lower value 0.971 | locus YML120C, strain ndi1, stronger effect = lower value 0.971 | locus YML124C, strain tub3, stronger effect = lower value 0.986 | locus YMR058W, strain fet3, stronger effect = lower value 0.964 | locus YMR078C, strain ctf18, stronger effect = lower value 0.973 | locus YMR125W, strain sto1, stronger effect = lower value 0.985 | locus YMR129W, stronger effect = lower value 0.973 | locus YMR205C, strain PFK2, stronger effect = lower value 0.938 | locus YMR223W, strain ubp8, stronger effect = lower value 0.941 | locus YMR231W, strain pep5, stronger effect = lower value 0.99 | locus YNL067W, strain RPL9B, stronger effect = lower value 0.937 | locus YNL071W, strain lat1, stronger effect = lower value 0.927 | locus YNL128W, strain TEP1, stronger effect = lower value 0.965 | locus YNL153C, strain GIM3, stronger effect = lower value 0.953 | locus YNL183C, strain NPR1, stronger effect = lower value 0.928 | locus YNL209W, strain ssb2, stronger effect = lower value 0.985 | locus YNL233W, strain BNI4, stronger effect = lower value 0.923 | locus YNL248C, strain rpa49, stronger effect = lower value 0.912 | locus YNL250W, strain rad50, stronger effect = lower value 0.981 | locus YNL271C, strain bni1, stronger effect = lower value 0.968 | locus YNL298W, strain CLA4, stronger effect = lower value 0.955 | locus YNL322C, strain KRE1 (second series), stronger effect = lower value 0.991 | locus YNL322C, strain KRE1, stronger effect = lower value 0.997 | locus YNR049C, strain mso1, stronger effect = lower value 0.947 | locus YOL012C, strain htz1 0.991 | locus YOL147C, strain pex11, stronger effect = lower value 0.971 | locus YOR001W, strain rrp6, stronger effect = lower value 1 | locus YOR061W, strain CKA2, stronger effect = lower value 0.958 | locus YOR069W, strain VPS5, stronger effect = lower value 0.975 | locus YOR070C, strain gyp1, stronger effect = lower value 0.969 | locus YOR080W, strain dia2, stronger effect = lower value 0.979 | locus YOR083W, strain WHI5, stronger effect = lower value 0.975 | locus YOR106W, strain vam3, stronger effect = lower value 0.961 | locus YOR136W, strain idh2, stronger effect = lower value 0.963 | locus YOR144C, strain elg1, stronger effect = lower value 0.976 | locus YOR231W, strain MKK1, stronger effect = lower value 0.97 | locus YOR265W, strain rbl2, stronger effect = lower value 0.983 | locus YOR290C, strain snf2, stronger effect = lower value 0.947 | locus YOR316C, strain cot1, stronger effect = lower value 0.968 | locus YPL051W, strain arl3, stronger effect = lower value 0.969 | locus YPL055C, strain LGE1, stronger effect = lower value 0.909 | locus YPL078C, strain atp4, stronger effect = lower value 0.975 | locus YPL106C, strain sse1, stronger effect = lower value 0.994 | locus YPL240C, strain hsp82, stronger effect = lower value 0.998 | locus YPL241C, strain CIN2, stronger effect = lower value 0.991 | locus YPL256C, strain CLN2, stronger effect = lower value 0.946 | locus YPR119W, strain clb2, stronger effect = lower value 0.981 | locus YPR141C, strain kar3, stronger effect = lower value 0.947 | locus YPR167C, strain met16, stronger effect = lower value 0.967 | strain wtn01, stronger effect = lower value 0.902
